PubChem BioAssay AID2314 (National Center for Advancing Translational Sciences (NCATS), 2010)
About 37,000 (12%) of roughly 300,000 compounds were called active. Rule as the data show it: active = max response mostly above about 13% (no sharp cut-off); inactive = mostly below about 14%. The list comes from a sample in which actives are over-represented; it also holds similar structures and randomly drawn compounds.

Assay: Cycloheximide Counterscreen for Small Molecule Inhibitors of Shiga Toxin; also: read at 38.3 µM for the half of the compounds with a filed dose; 0% is about no effect
Settings: cell reporter, cycloheximide protein synthesis inhibition counterscreen; stronger effect = higher value

Structure (SMILES)	max response
CC(C)c1nc(SCC(=O)Nc2cccc(C(=O)O)c2)c2c3c(sc2n1)CCCC3	2.36% (inactive)
COc1ccc(N2CCN(C(=O)CNC(=O)c3ccc(Br)o3)CC2)cc1	-1.81% (inactive)
Cc1cc(C(F)F)nn1CC(=O)NC1CCCCCC1	6.8% (inactive)
O=C1CS(=O)CN1c1ccc(Oc2ccccc2)cc1 (stereo unspecified)	-1.61% (inactive)
COc1ccc(CCNC(=O)c2cc(-c3ccc4c(c3)OCO4)on2)cc1OC	-2.19% (inactive)
COc1ccc(/C=C/C(=O)Nc2cccnc2)cc1OC	19.5% (active)
O=C(c1cc2cc(Br)cc(Br)c2oc1=O)N1CCOCC1	0.493% (inactive)
CSc1cccc(NC(=S)N(C(C)C)C(C)c2ccccn2)c1 (stereo unspecified)	9.01% (inactive)
CCOC(=O)Cc1csc(NC(NC(=O)OCC)(C(F)(F)F)C(F)(F)F)n1	-0.89% (inactive)
COc1ccc(C(=O)NC2CC2)cc1OC1CCN(Cc2cnn(C)c2)CC1	-0.356% (inactive)
O=C1CCCC(O)=C1N=Nc1ccc(S(=O)(=O)N2CCOCC2)cc1	16% (inactive)
CCc1cc2c(N3CCN(c4nnc(CC)s4)CC3)ncnc2s1	-4.57% (inactive)
CCOC(=O)c1ccc(NC(=O)c2nc[nH]c2C(=O)NCc2ccccc2)cc1	-1.19% (inactive)
O=C(/C=C/c1cccc([N+](=O)[O-])c1)N1CCN(Cc2ccccc2)CC1	21.5% (inactive)
COC(=O)c1ccc(OC(=O)c2nn(C)cc2Cl)c(OC)c1	8.01% (inactive)
O=C(/C=C/c1ccccc1[N+](=O)[O-])OC1CCCCC1=O (stereo unspecified)	-0.626% (inactive)
O=C(NCc1ccccc1)c1ccc(S(=O)(=O)Nc2cccc(C(F)(F)F)c2)cc1	2.15% (inactive)
Cc1ccc(C(=O)NCC(=O)OCC(=O)NC2CCCCCCC2)cc1	-2.63% (inactive)
CC1=C/C(=N\OS(=O)(=O)c2ccccc2)C=CC1=O	35% (active)
Cc1cc(N2CCOCC2)nc2ccc(NC(=S)N3CCN(Cc4ccccc4)CC3)cc12	3.98% (inactive)
CCOC(=O)[C@@H]1[C@H]2COc3ccc(Br)cc3[C@H]2N2C(=O)N(c3ccc(Cl)cc3)C(=O)[C@@]12C	-3.81% (inactive)

Structure (SMILES)	max response
CCC(=O)Nc1ccc2c(c1)nc(CCN1CCN(c3ccccn3)CC1)n2C	-2.39% (inactive)
CCn1ccnc1CNC(=O)CC1C(=O)NCCN1Cc1ccc(F)cc1Cl (stereo unspecified)	8.96% (inactive)
Cc1ccccc1NC(=O)CSc1ccc2nnc(-c3ccccn3)n2n1	-1.54% (inactive)
COc1cc([N+](=O)[O-])cc([N+](=O)[O-])c1NC(=O)N1CCOCC1	-3.17% (inactive)
Cc1ccc2nc(-c3ccc(SCC(=O)Nc4cc(C)on4)nc3)[nH]c2c1	40.1% (active)
CCOC(=O)C1=C(O)/C(=C/c2ccc(OCC(=O)Nc3ccc(C)cc3)cc2)N=C1C	-7% (inactive)
Cc1cccc(C)c1NC(=O)CNC(=O)Cc1ccc(Br)cc1	-2.02% (inactive)
C#CCNC(=O)C1=C[C@@H](c2ccccc2)[C@H](CCCO)[C@@H](OCC)O1	0.207% (inactive)
CCOC(=O)c1c(NC(=O)CCCN2CCOCC2)sc2c1CC(C)(C)OC2	12.6% (inactive)
CCn1ccnc1CN(C)Cc1nc(-c2ccc3c(c2)OCO3)no1	28.4% (active)
CSc1ncccc1C(=O)NCc1ccccc1Cl	2.57% (inactive)
O=C(O)C1CCN(C(=O)c2cc(F)cc3c2OCOC3)CC1	-2.01% (inactive)
CCOc1ccc(C(=O)Nc2c3c(nn2-c2ccccc2)CS(=O)(=O)C3)cc1	-1.43% (inactive)
O=C(NC(=O)c1ccccc1)Nc1ccccc1O	38.7% (active)
CCc1nc2nc(C)c(NS(=O)(=O)c3ccc4c(c3)CCCC4)c(=O)n2[nH]1	1.61% (inactive)
COc1ccc(C(=O)NNS(=O)(=O)c2ccc(C)cc2)cc1	-1.39% (inactive)
Cn1c(CNc2nc(-c3ccccc3)cs2)nnc1SCC(=O)c1ccccc1	-2.68% (inactive)
CN(CCOc1ccccc1)Cc1nc2cc(Cl)ccc2c(=O)[nH]1	2.21% (inactive)
C/C(=N\NC(=O)c1cccnc1)c1ccc(-c2ccccc2)cc1	12.6% (active)
CCc1ccc(/C=N/NC(=O)c2ccc(OC3CCCC3)cc2)s1	12.2% (inactive)
COc1ccc(/C=C/C(=O)Nc2ccc3c(c2)OCCO3)cc1OC	34.3% (active)

Structure (SMILES)	max response
Cc1ccnc(NC(=O)c2ccc(NC(=O)c3ccco3)cc2)c1	36.1% (active)
CCOC(=O)C1CCN(c2ncnc3c2c(-c2ccccc2)cn3-c2ccc(C)cc2)CC1	1.88% (inactive)
N/C(=N\OC(=O)CC1CCCCC1)c1ccccc1	40.4% (active)
Cc1ccccc1/C=C\c1nc(O)c([N+](=O)[O-])c(=O)[nH]1	-5.68% (inactive)
CCOc1ccc(/C=N/OCC(=O)NCc2cccs2)cc1	-5.69% (inactive)
CCOc1ccc(OCc2cccc(C(=O)N(CC)CC)c2)cc1	47.9% (active)
CCn1c(=S)sc2c(=O)n(CC(=O)Nc3cccc(Br)c3)c(C)nc21	-2.2% (inactive)
Cc1cc(NC(=O)CCC2COc3ccccc3O2)no1 (stereo unspecified)	14.1% (active)
CCOc1ccccc1NC(=O)Cn1nnc(C(=O)NCc2cccs2)c1N	-7.84% (inactive)
Oc1ccc(-c2c(-c3ccccc3)nn3c(C(F)(F)F)cc(C(F)(F)F)nc23)cc1	-7.49% (inactive)
COc1cc(-c2noc(C3CCCN(S(=O)(=O)c4cccc(Cl)c4)C3)n2)cc(OC)c1OC (stereo unspecified)	-4.41% (inactive)
O=C(NNC(=S)Nc1ccc(F)cc1)[C@H]1C[C@@H]1c1ccccc1	-2.55% (inactive)
O=C(CNC(=O)[C@@H]1Cc2ccccc2CN1)NC1CCCCC1	1.46% (inactive)
CC(C)CC(CCc1ccccc1)OS(N)(=O)=O (stereo unspecified)	2.53% (inactive)
CCOC(=O)C(C)n1cnc2c(nnn2-c2cccc(OC)c2)c1=O (stereo unspecified)	35.4% (active)
O=C(CSCc1ccc([N+](=O)[O-])cc1)Nc1cccc(C(=O)Nc2ccccc2C(=O)O)c1	-3.69% (inactive)
COc1c(C)cc(C(=O)C2CCCN(S(=O)(=O)c3c(C)noc3C)C2)cc1C (stereo unspecified)	5.32% (inactive)
CCCOc1ccc(/C(O)=C2/C(=O)C(=O)N(CCN(C)C)C2c2ccc(OC)c(OC)c2)cc1 (stereo unspecified)	5.75% (inactive)
CN(C)c1ccc(C(CNC(=O)c2ccc(F)cc2)c2c[nH]c3ccccc23)cc1 (stereo unspecified)	-1.36% (inactive)
